# A selection: hits, their analogues and other compounds. The true share with any hit is near 14%.
# Pf growth 48h – P. falciparum growth inhibition at 48 hours (one generation); P. falciparum luciferase growth in erythrocytes, 48 h; Potency, µM (highest dose often 28.7 µM), inactives show at the top dose activity change, negative = inhibition, usual class: inhibitors; 5.9% of 310,000 active; AID 504832; note: potency is the fitted concentration of half-maximal effect
#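 Compounds are pin-transferred into medium, infected erythrocytes (2% hematocrit, 0.1% parasitemia final) are added, and plates sit one parasite generation at 37 C in 5% CO2. Detection reagent is then added and luminescence measured.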
# Pf growth 96h – P. falciparum growth inhibition at 96 hours; AID 504834; P. falciparum luciferase reporter growth, 96 h; Potency, µM (highest dose often 28.7 µM), for the others: top-dose activity change, negative = inhibition, hits mostly inhibitors; 6.9% of 320,000 active; note: potency is the fitted concentration of half-maximal effect
#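 P. falciparum expressing integrated firefly luciferase grown in erythrocytes (2% hematocrit, 0.05% parasitemia final) with compounds for 96 hours at 37 C, 5% CO2. Growth inhibition read as loss of luminescence after adding luciferase detection reagent.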
# HCMV inh – human cytomegalovirus inhibition | 4.5% of 410,000 active | HFF cells, HCMV-luciferase reporter, 72 h; active compounds read low | AID 1259415 | activity change, negative = inhibition, % at 57.5 µM; in the data active = activity change below about -60%; inconclusive = no clear call, values can overlap the other calls; inactive = above about -39%
#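 Steps: HFFs plated, 16 h 37C; compounds added; HCMV-luciferase added to MOI 1 PFU/cell; 72 h 37C; OneGlo reagent, 5 min room temperature; luminescence read, normalized to controls.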
# Lassa entry inh – Lassa virus entry inhibition; Lassa virus pseudotype entry inhibition, cell reporter; Potency, µM (highest dose often 37.9 µM), inactives show at the highest dose activity change, negative = inhibition, usual class: inhibitors; 1.2% of 300,000 active; AID 540256; calls by dose curve; tested in HEK293 cells; note: potency is the fitted concentration of half-maximal effect; nearly all actives have a fitted effect of over 50% in size
# MARV entry inh – Marburg virus entry inhibition. Marburg virus pseudotyped entry inhibition, cell reporter. Potency, µM (doses to about 37.8 µM), inactives show at the highest dose activity change, negative = inhibition, hits mostly inhibitors. 1.8% of 300,000 active; calls by dose curve; tested in HEK293 cells; note: potency is the fitted concentration of half-maximal effect
# HCV inh – blocks hepatitis C virus; Huh7.5.1 HCVcc-Cre infection, luciferase reporter, 44 h; Potency, µM (titrated, usually from 41.8 µM), without a hit: at the top dose activity change, negative = inhibition, usual class: inhibitors; 3.4% of 340,000 active; AID 651820; note: potency is the fitted concentration of half-maximal effect
#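 Infectious HCV cell culture screen: compound-treated cells (1,000/well, pre-plated 4 h) are infected with HCVcc-Cre at roughly 0.5 moi and grown 44 h. Infection is quantified by luciferase signal after 15 min substrate incubation at room temperature.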
# * = called active by the depositor; ? = inconclusive; . = no result shown; [ ] = another dose, or the depositor's remark. Unless noted, calls come from the whole dose curve; as a rule, active = well fitted inhibition curve with a large enough effect; inconclusive = small, poorly fitted or top-dose-only effect, or another doubt; inactive = no such curve, though single readings can be large or run the other way. % is set by controls: 0 for no effect and ±100 for the full control effect.
SMILES,Pf growth 48h,Pf growth 96h,HCMV inh,Lassa entry inh,MARV entry inh,HCV inh
c1ccc(OCc2nn3c(-c4cccnc4)nnc3s2)cc1,?,12µM*,-39,-4%,6%,15%
COc1ccc(CNc2ncc(-c3cccc([N+](=O)[O-])c3)n2C)c(OC)c1OC,-4%,4.7µM*,1,.,.,-22%
CC1(OC(=O)C2CCCC2)C(=O)C=C2C=C(c3ccsc3)N(CCc3ccccn3)C=C2C1=O (configuration not stated),?,?,-34,.,?,-14%
OC(CNCCc1ccccc1)c1ccccc1 (configuration not stated),5.9µM*,5.9µM*,-13,-14%,-11%,5%
COc1cc2nc(NC(=O)c3ccc(S(=O)(=O)N4CCc5ccccc54)cc3)sc2cc1OC,.,.,-72*,-24%[46.1 µM],.,.
Cc1ccc(NS(=O)(=O)c2cc(C(=O)NCCCN(C)C)ccc2Cl)cc1Cl,6.6µM*,?,6,-2%,?,?
COc1ccc(OC)c(Nc2c3ccccc3nc3ccccc23)c1,1.7µM*,?,-71*,?,6.3µM*,?
CCOc1ccc(C(=O)Nc2ccc3c(c2)OCCO3)cc1OC,122%,51%,74,-30%,?,?
Cc1ccc2c(c1)N(C(=O)CCC(=O)N1CCN(c3cccc(C)c3C)CC1)CCO2,?,48%,?,.,.,10µM*
CCCSc1ccc([C@@H]2[C@H]3C(=O)N(C)C(=O)[C@H]3[C@]3(C(=O)OC)CCCN23)cc1OC,.,.,10,.,.,6%
CCNC(=O)CC1C(=O)N(C)C(=S)N1NC(=O)c1ccc(Cl)cc1 (configuration not stated),57%,-29%,-19,-8%,4%,19%
COC(=O)CN1C(=O)CSc2ncccc21,19%,1%,-9,1%,1%,-5%
COC(=O)N[C@H](C[N+](=O)[O-])C(C)(C)C,.,.,.,.,5%[14.2 µM],.
CCc1cccc(NC(=O)CSc2ncccc2C(=O)Oc2ccccc2Cl)c1,.,.,39,-2%[46.1 µM],.,.
CCCCSC1=NN1c1nc(N)nc(C)c1CC,.,8.3µM*,10,13%,4%,-2%
CCc1ccc2[nH]c3nc(SCC(=O)NNC(=O)c4ccc(C(C)(C)C)cc4)nnc3c2c1,12%,77%,-106*,?,4.6µM*,?
O=C(NC(=S)N1CCCCC1)c1csc([N+](=O)[O-])c1,15µM*,5.2µM*,?,-11%,7%[46.1 µM],-3%
O=C(O)c1cc(S(=O)(=O)O)cc(Nc2c3ccccc3nc3ccccc23)c1O,?,?,?,26%,2%[46.1 µM],-5%
CC(=O)NC(c1cc(Cl)c2cccnc2c1O)C(C)C (configuration not stated),3.7µM*,10µM*,-98*,.,.,.
COc1ccc(S(=O)(=O)c2c(Nc3ccc(F)cc3)sc(C(=O)c3ccc4c(c3)OCO4)c2N)cc1,.,.,0,4%[46.1 µM],.,.
Cc1ccc(CNC(=O)c2c(C)oc3nc(C)nc(N4CCOCC4)c23)cc1,.,.,57,16%[46.1 µM],.,.
Cn1c(NCCc2ccncc2)nc2cc(-c3ccccc3)sc2c1=O,.,.,151,.,.,.
O=C1C(Cl)=C(N2CCC(C(=O)O)CC2)C(=O)c2ccccc21,12µM*,12µM*,.,.,.,-3%
CC1CCCN(C(=O)CSc2ncccn2)C1 (configuration not stated),48%,42%,-19,10%,-11%[46.1 µM],2%
Cc1ccc(NC2CCCN(C(=O)c3cn4cccc(C)c4n3)C2)cc1C (configuration not stated),8%,4.1µM*,?,2%,3%,.
